Source: the supplement of paper PMC11732987, “Enantioselective OTUD7B fragment discovery through chemoproteomics screening and high-throughput optimisation” (Communications Chemistry, 2025)

What was measured:
Experiment in all cases: log2 ratio of Biotin-Ahx-Ub-VS probe labelling (compound/DMSO); higher = less target engagement, active = hit call of the paper (q ≤ 0.05, log2 ratio ≤ -1)
Settings in all cases: treatment time: 3 h
[1] = compound: CCC1N(CCc2sccc12)C(=O)CCl
Method in brief: (§1)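 HEK293T lysate (495 µg per sample, in Tris/CHAPS/IGEPAL buffer with protease inhibitors) was exposed in triplicate to compound at 50 or 200 µM, or to DMSO, for 3 h, then to Biotin-Ahx-Ub-VS (0.5 µM final) for 1 h. The labelled DUBs were enriched on NeutrAvidin, digested with LysC and trypsin, and analysed by diaPASEF LC-MS/MS. Average base-two log ratios of compound over DMSO came from median-normalised label-free quantities by unpaired t-test. Only proteins with at least 2 unique peptides were used.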

[2] = compound: CN1c2ccccc2C(CS1(=O)=O)NC(=O)CCl
Method in brief: as §1

[3] = compound: Cl.ClCC(=O)N1CCc2ncncc2C1
Method in brief: as §1

[4] = compound: Cl.Cn1ncc2C(CCCc12)NC(=O)CCl
Method in brief: as §1

[5] = compound: ClCC(=O)NC1CCOc2ccccc12
Method in brief: as §1

[6] = compound: ClCC(=O)NC1CCCc2ccccc12
Method in brief: (§2)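 Each value is an average ratio of compound to vehicle, calculated by unpaired t-test. Lysate from HEK293T cells (495 µg per sample) was incubated in triplicate with compound over a concentration range or vehicle for 3 h and then with Biotin-Ahx-Ub-VS (0.5 µM final) for 1 h. Probe-labelled deubiquitinases were captured on NeutrAvidin, digested and run by diaPASEF LC-MS/MS, with Spectronaut label-free quantities normalised to the global median. Ratios are log2, and only proteins with at least two unique peptides were used.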

[7] = compound: ClCC(=O)N[C@@H]1CCCc2ccccc12
Method in brief: as §2

[8] = compound: ClCC(=O)N[C@H]1CCCc2ccccc12
Method in brief: as §2

[9] = compound: CCC1N(CCc2cc(OC)c(Cl)cc12)C(=O)CCl
Method in brief: as §1

[10] = compound: CCCC1N(CCc2cc(OC)c(OC)cc12)C(=O)CCl
Method in brief: as §1

Measured: log2 ratio of Biotin-Ahx-Ub-VS probe labelling

USP10 (UniProt Q14694)
UniProt Q14694, sequence (Q14694 whole entry): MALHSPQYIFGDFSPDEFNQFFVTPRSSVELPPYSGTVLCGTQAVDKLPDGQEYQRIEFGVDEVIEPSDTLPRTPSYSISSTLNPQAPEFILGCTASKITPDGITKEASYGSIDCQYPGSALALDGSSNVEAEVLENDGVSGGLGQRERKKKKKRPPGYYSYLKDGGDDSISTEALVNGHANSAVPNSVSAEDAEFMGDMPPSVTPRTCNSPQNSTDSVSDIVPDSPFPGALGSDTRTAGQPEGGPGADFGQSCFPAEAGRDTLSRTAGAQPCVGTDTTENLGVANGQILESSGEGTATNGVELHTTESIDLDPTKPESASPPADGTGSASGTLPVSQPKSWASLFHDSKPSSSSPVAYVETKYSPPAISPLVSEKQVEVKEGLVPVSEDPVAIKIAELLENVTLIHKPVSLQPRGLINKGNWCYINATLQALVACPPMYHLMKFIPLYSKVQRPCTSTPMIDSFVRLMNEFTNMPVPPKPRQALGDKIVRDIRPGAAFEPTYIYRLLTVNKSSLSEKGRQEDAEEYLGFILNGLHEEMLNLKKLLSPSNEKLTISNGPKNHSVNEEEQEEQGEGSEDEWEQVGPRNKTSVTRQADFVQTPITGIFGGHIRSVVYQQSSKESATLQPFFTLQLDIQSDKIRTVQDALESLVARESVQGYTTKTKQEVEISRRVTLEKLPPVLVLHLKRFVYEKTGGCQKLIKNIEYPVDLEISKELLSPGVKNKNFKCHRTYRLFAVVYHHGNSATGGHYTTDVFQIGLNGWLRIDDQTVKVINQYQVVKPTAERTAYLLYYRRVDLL
inactive: [1]; compound concentration: 50uM -0.19 | [1]; compound concentration: 200uM -0.0252 | [2]; compound concentration: 50uM -0.181 | [2]; compound concentration: 200uM -0.0808 | [3]; compound concentration: 50uM -0.0803 | [3]; compound concentration: 200uM -0.275 | [4]; compound concentration: 50uM -0.122 | [4]; compound concentration: 200uM 0.147 | [5]; compound concentration: 50uM 0.0122 | [5]; compound concentration: 200uM 0.0383 | [6]; compound concentration: 0.78uM -0.0342 | [6]; compound concentration: 1.56uM -0.0587 | [6]; compound concentration: 3.13uM -0.0649 | [6]; compound concentration: 6.25uM -0.0649 | [6]; compound concentration: 12.5uM -0.132 | [6]; compound concentration: 25uM -0.0689 | [6]; compound concentration: 50uM -0.0491 | [6]; compound concentration: 100uM -0.183 | [6]; compound concentration: 200uM -0.0607 | [7]; compound concentration: 0.78uM -0.0933 | [7]; compound concentration: 1.56uM -0.139 | [7]; compound concentration: 3.13uM -0.0782 | [7]; compound concentration: 6.25uM -0.0824 | [7]; compound concentration: 12.5uM -0.0687 | [7]; compound concentration: 25uM -0.0178 | [7]; compound concentration: 50uM 0.00497 | [7]; compound concentration: 100uM -0.08 | [7]; compound concentration: 200uM -0.0678 | [8]; compound concentration: 0.78uM -0.0203 | [8]; compound concentration: 1.56uM -0.0495 | [8]; compound concentration: 3.13uM -0.0618 | [8]; compound concentration: 6.25uM -0.0539 | [8]; compound concentration: 12.5uM 0.0103 | [8]; compound concentration: 25uM -0.0249 | [8]; compound concentration: 50uM -0.0723 | [8]; compound concentration: 100uM 0.0262 | [8]; compound concentration: 200uM -0.109 | [9]; compound concentration: 50uM -0.0451 | [9]; compound concentration: 200uM -0.029 | [10]; compound concentration: 50uM -0.317 | [10]; compound concentration: 200uM -0.194

USP19 (UniProt O94966)
UniProt O94966, sequence (O94966 whole entry): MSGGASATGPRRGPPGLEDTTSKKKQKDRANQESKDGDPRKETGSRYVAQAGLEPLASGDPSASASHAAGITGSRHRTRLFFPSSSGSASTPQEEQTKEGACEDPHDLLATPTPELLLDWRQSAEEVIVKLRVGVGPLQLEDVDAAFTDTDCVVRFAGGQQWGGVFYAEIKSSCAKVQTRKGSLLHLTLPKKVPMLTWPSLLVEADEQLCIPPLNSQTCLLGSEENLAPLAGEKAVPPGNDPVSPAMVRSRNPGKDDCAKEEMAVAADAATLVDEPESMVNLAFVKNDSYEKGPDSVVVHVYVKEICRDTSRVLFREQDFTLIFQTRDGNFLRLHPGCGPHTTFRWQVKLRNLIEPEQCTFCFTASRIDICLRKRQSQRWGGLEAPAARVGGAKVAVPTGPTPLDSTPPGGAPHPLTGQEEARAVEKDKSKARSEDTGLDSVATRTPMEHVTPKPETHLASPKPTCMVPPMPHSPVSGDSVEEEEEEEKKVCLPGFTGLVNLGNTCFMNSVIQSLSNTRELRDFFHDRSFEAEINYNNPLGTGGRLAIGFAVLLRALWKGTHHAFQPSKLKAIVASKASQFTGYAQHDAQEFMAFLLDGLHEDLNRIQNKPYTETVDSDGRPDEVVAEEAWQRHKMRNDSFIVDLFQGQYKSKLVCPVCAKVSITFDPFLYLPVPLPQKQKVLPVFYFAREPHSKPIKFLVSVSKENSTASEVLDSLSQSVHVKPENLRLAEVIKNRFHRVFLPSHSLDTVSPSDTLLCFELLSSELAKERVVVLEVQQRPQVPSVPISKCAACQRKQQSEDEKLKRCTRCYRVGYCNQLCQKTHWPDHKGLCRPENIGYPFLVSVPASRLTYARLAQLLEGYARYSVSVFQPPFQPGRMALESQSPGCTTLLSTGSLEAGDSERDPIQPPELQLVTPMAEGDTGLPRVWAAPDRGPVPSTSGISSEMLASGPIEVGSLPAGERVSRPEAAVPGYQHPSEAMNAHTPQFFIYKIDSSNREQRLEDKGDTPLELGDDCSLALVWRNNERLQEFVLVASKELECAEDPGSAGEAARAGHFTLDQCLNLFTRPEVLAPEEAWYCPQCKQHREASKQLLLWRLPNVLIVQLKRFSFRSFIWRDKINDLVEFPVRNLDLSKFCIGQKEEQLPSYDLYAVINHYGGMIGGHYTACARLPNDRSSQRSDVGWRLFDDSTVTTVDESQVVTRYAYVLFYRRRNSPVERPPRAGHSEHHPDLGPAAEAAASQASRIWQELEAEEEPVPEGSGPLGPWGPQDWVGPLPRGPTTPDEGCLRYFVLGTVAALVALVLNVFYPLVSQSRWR
inactive: [1]; compound concentration: 50uM -0.285 | [1]; compound concentration: 200uM -0.845 | [2]; compound concentration: 50uM -0.191 | [2]; compound concentration: 200uM -0.286 | [3]; compound concentration: 50uM -0.264 | [4]; compound concentration: 50uM 0.00316 | [4]; compound concentration: 200uM -0.0581 | [5]; compound concentration: 50uM -0.218 | [5]; compound concentration: 200uM -0.211 | [6]; compound concentration: 0.78uM 0.0115 | [6]; compound concentration: 1.56uM 0.0325 | [6]; compound concentration: 3.13uM -0.14 | [6]; compound concentration: 6.25uM -0.00117 | [6]; compound concentration: 12.5uM -0.0872 | [6]; compound concentration: 25uM -0.173 | [6]; compound concentration: 50uM -0.131 | [6]; compound concentration: 100uM -0.081 | [6]; compound concentration: 200uM -0.216 | [7]; compound concentration: 0.78uM -0.105 | [7]; compound concentration: 1.56uM -0.0178 | [7]; compound concentration: 3.13uM -0.00588 | [7]; compound concentration: 6.25uM 0.0401 | [7]; compound concentration: 12.5uM -0.0591 | [7]; compound concentration: 25uM -0.121 | [7]; compound concentration: 50uM -0.26 | [7]; compound concentration: 100uM -0.182 | [7]; compound concentration: 200uM -0.339 | [8]; compound concentration: 0.78uM -0.0486 | [8]; compound concentration: 1.56uM -0.0156 | [8]; compound concentration: 3.13uM 0.00736 | [8]; compound concentration: 6.25uM 0.0504 | [8]; compound concentration: 12.5uM -0.0195 | [8]; compound concentration: 25uM -0.0989 | [8]; compound concentration: 50uM -0.0366 | [8]; compound concentration: 100uM -0.126 | [8]; compound concentration: 200uM -0.311 | [9]; compound concentration: 50uM -0.648
active: [3]; compound concentration: 200uM -1.13 | [9]; compound concentration: 200uM -2.38 | [10]; compound concentration: 50uM -1.67 | [10]; compound concentration: 200uM -3.32
